As usually defined, the inhibition is the relative decrease from the control value, in per cent.

Each structure is given as a SMILES string. The whole screen tested about 220,000 compounds, of which about 830 (0.38%) were called active.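 Rule for the calls: active = compound inhibiting the enzyme by more than half at any dose during confirmatory dose-response retesting; inconclusive = strong single-dose inhibitors picked by rank but not retested; inactive = the rest.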 A selection follows. Measured potencies and affinities stand elsewhere.

Experimental findings from PubChem BioAssay AID1619 (SRMLSC, 2009) are described below.

The target of the assay is Leucine aminopeptidase (Plasmodium falciparum (isolate 3D7)) (UniProt Q8IL11). Kind of assay: P. falciparum M17LAP inhibitors, primary screen, biochemical, fluorogenic H-Leu-NHMec substrate, 1536-well (AID 1619).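 Note: plate controls were full reaction with DMSO carrier for no effect and no enzyme background for full effect.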 Conditions: recombinant M17LAP, H-Leu-NHMec fluorogenic kinetic assay; at 30 µM; hits give high values.
Sequence of Leucine aminopeptidase (Plasmodium falciparum (isolate 3D7)) (Q8IL11 whole entry, looked up): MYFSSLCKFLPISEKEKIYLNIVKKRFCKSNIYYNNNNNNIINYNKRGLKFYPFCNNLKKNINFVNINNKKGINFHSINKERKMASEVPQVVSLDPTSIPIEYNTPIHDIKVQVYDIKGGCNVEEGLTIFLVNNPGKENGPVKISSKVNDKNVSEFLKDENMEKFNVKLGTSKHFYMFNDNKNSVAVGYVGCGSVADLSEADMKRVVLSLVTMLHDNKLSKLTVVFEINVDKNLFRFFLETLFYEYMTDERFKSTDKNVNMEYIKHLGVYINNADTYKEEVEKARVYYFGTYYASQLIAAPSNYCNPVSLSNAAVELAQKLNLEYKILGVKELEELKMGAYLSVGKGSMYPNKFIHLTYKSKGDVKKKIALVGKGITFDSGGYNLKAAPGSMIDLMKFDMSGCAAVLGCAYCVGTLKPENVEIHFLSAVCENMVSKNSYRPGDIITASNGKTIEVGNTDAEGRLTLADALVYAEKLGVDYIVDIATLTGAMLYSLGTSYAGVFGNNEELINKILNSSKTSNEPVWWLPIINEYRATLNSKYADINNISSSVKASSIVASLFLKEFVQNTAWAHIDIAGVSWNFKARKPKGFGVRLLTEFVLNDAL
Take `CCN(CC)c1ccc(/C=c2/sc3nnc(-c4ccccc4C)n3c2=O)cc1`: the inhibition is 9.78% (inactive).
The same measure for `CCN(CC)c1ccc(/C=c2\sc3nnc(-c4ccccc4Cl)n3c2=O)cc1`: 1.48% (inactive).
As to `Cc1ccc(/C=c2\sc3nc(-c4ccco4)nn3c2=O)o1`, the inhibition is 42.2% (inactive).
In the case of `Cc1ccc(/C=c2\sc3nc(-c4cccs4)nn3c2=O)o1` it was 79.6% (inactive); in that of `CCc1ccc(NC(=O)C(C)Nc2ccc(S(=O)(=O)NC(C)=O)cc2)cc1` (stereo unspecified), 3.98% (inactive).
In the case of `O=[N+]([O-])c1cccc(-c2nnn(C34CC5CC(CC(C5)C3)C4)n2)c1`, the inhibition was -10.4% (inactive).
As for `COc1ccc(N(CC(=O)Nc2ccc3c(c2)OCO3)S(=O)(=O)c2ccc(C)cc2)cc1OC`, the inhibition is -12.9% (inactive).
Consider `COc1ccc2c(c1OC)C(=O)OC2CC(=O)c1ccc(O)cc1` (stereo unspecified), for which the inhibition is 14.4% (inactive).
In the case of `COc1ccc(C(=O)CC2OC(=O)c3c2ccc(OC)c3OC)cc1` (stereo unspecified), the inhibition was 9.31% (inactive).
The same measure for `O=C(O)Cn1cc(/C=C2\SC(=O)N(c3ccccc3)C2=O)c2ccccc21`: 15% (inactive); for `CC(C)n1cc(/C=C2\NC(=O)N(c3cccc(Cl)c3)C2=O)c2ccccc21`: -7.4% (inactive); for `CCOc1ccc(Nc2cc(=O)oc3ccccc23)cc1`: 4.7% (inactive).
Regarding `Cc1cccc(N2CCN(S(=O)(=O)c3ccc4c(c3)CCN4C(=O)CCC(=O)O)CC2C)c1` (stereo unspecified), the inhibition was -2.93% (inactive).
Turning to `CCN(CC)C(=O)CSc1nnnn1-c1ccc(F)c(Cl)c1`, the inhibition is -1.03% (inactive).
On to `CNC(=S)Nc1ccc(C)cc1`, for which the inhibition is 3.68% (inactive).
As to `Cc1ccc(NC(N)=S)cc1`, the inhibition was 18.7% (inactive).
In the case of `O=C(CN1C(=O)C2C3C=CC(C3)C2C1=O)Nc1ccc2nccnc2c1` (stereo unspecified) it was 1.82% (inactive); in that of `Cc1cc(C=C2C(=O)c3ccccc3C2=O)c(C)n1-c1ccc(C(=O)O)cc1`, 18.3% (inactive); in that of `Cc1cc(C=C2C(=O)c3ccccc3C2=O)c(C)n1-c1ccccc1`, -3.81% (inactive).
For `Cn1c(=O)cc(OCCCC(=O)NCCC2=CCCCC2)c2ccccc21`, the inhibition was -10.7% (inactive).
`C=CCn1cccc(C(=O)Nc2ccc(OC)cc2OC)c1=O`: the inhibition is 21.4% (inactive).
Consider `COC(=O)COc1cccc2c(=O)n(CC(=O)N3CCCCC3)ccc12`, for which the inhibition was 12.9% (inactive).
In the case of `COc1cccc2c(=O)n(CC(=O)N3CCCCC3)ccc12`, the inhibition was 33.4% (inactive).
In the case of `CCOC(=O)COc1cccc2c(=O)n(CC(=O)N3CCC(C)CC3)ccc12`, the inhibition is 3.95% (inactive).
Turning to `COC(=O)COc1cccc2c(=O)n(CC(=O)N3CCC(C)CC3)ccc12`, the inhibition was -7.98% (inactive).
Consider `COc1ccccc1/C=C(\NC(=O)c1ccc(OC)c(OC)c1)C(=O)Nc1cccc([N+](=O)[O-])c1`, for which the inhibition was -33.9% (inactive).
